Bioassay records: PubChem BioAssay, National Center for Advancing Translational Sciences (NCATS)
TDP1 cell CPT = qHTS for Inhibitors of human tyrosyl-DNA phosphodiesterase 1 (TDP1): qHTS in cells in presence of CPT; chicken DT40 Tdp1-/-;hTDP1 cells + 20 nM CPT, ATP luminescence, 48 h; Potency, µM (titrated, usually from 46.2 µM), without a hit: top-dose activity change, negative = growth inhibition, hits mostly inhibitors; hit rate 12% among 420,000; further: potency means the concentration at half of the fitted maximal effect; nearly all actives have a fitted effect of over 55% in size
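Cell growth measured by CellTiter-Glo luminescence after a minimum 48 h, 37 C compound exposure with 20 nM CPT in Tdp1-knockout DT40 cells stably expressing hTDP1, seeded 400/well; qHTS titration format.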
RORgamma inh = qHTS for inhibitors of ROR gamma transcriptional activity; Nuclear receptor ROR-gamma (Mus musculus), P51450; Drosophila S2 Gal4-RORgamma UAS-luciferase reporter, 20 h; Potency, µM (doses to about 53.6 µM), for inactives: at the top dose activity change, negative = inhibition, hits mostly inhibitors; hit rate 5.4% among 310,000; AID 2551, 2010; further: potency means the concentration at half of the fitted maximal effect; nearly all actives have a fitted effect of over 60% in size
Target sequence (P51450 whole entry, looked up, the tested form may be a part): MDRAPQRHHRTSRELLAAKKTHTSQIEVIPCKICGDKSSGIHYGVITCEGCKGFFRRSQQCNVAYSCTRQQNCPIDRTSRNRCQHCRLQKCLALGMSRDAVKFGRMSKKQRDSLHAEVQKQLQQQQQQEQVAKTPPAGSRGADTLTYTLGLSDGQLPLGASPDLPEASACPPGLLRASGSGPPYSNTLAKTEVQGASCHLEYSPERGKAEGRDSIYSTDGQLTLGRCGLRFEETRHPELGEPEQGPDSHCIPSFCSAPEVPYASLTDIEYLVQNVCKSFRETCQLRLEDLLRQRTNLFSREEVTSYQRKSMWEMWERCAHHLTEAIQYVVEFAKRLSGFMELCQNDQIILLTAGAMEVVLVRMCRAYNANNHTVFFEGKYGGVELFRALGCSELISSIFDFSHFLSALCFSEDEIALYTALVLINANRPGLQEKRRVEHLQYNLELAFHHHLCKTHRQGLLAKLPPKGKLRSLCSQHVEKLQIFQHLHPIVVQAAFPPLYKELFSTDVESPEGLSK
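Read-out: Photinus luciferase luminescence; inhibitors lower reporter signal. Insect Schneider cells with Gal4-ROR gamma fusion under metallothionein promoter, UAS reporter; 700 uM final copper sulfate induction, 20 hr, ambient temperature.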
LDHA block = qHTS assay for inhibitors of human lactate dehydrogenase. hit rate 0.15% among 480,000. activity change, % (values are at about 110 or 230 µM). L-lactate dehydrogenase A chain (Homo sapiens), P00338. purified LDHA, NADH/diaphorase-resazurin fluorescence; hits give low values; in the data active means activity change below about -30%; inconclusive means mostly about -25% to -30%;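 further: plate controls were DMSO wells for no effect and wells without enzyme for full effect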
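LDH5 2 nM; NADH 0.06 mM, pyruvate 0.2 mM; 200 mM Tris pH 7.4, EDTA, Tween-20; 5 min RT. Detection: diaphorase 0.133 mg/mL + resazurin 37 µM, fluorescence ex540/em590 at 0 and 20 min; normalized to enzyme-free and DMSO wells.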
Gal4-VP16 FLuc = VP16 counterscreen qHTS for inhibitors of ROR gamma transcriptional activity | Drosophila S2 Gal4-VP16 UAS-luciferase, luminescence, 20 h | Potency, µM (series often up to 53.6 µM), inactives show at the top dose activity, negative = inhibition, hits mostly inhibitors | hit rate 3.5% among 310,000 | AID 2546, 2010;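 further: Gal4-VP16 expression switched on by copper sulfate through the metallothionein promoter; potency means the concentration at half of the fitted maximal effect; nearly all actives have a fitted effect of over 50% in size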
IL1B secr inh = qHTS for Inhibitors of Inflammasome Signaling: IL-1-beta AlphaLISA Primary Screen. THP-1 LPS/ATP IL-1B secretion, AlphaLISA, 16 h; hits give low values. activity change, % at 57.5 µM. hit rate 4.7% among 360,000; in the data active means activity change below about -50%; inconclusive means mostly about -30% to -49%
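Secreted IL-1B measured by AlphaLISA bead assay after 16 h compound exposure of THP-1 cells; compounds (final up to 57.5 uM) added 1 h before LPS (250 ng/mL) and ATP (1.25 mM) stimulation; lower signal means less secretion.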
DT40 TDP1 no CPT = qHTS for Inhibitors of human tyrosyl-DNA phosphodiesterase 1 (TDP1): qHTS in cells in absence of CPT; AID 686978, 2013; DT40 Tdp1-/- hTDP1 cells, no CPT, ATP luminescence, 48 h; Potency, µM (series often up to 46.2 µM), for inactives: at the top dose activity change, negative = growth inhibition, actives largely listed as inhibitors; hit rate 15% among 420,000; further: potency means the concentration at half of the fitted maximal effect; nearly all actives have a fitted effect of over 55% in size
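Cells were dispensed at 400 per well, compounds added by pin tool, plates incubated ≥48 hr at 37 °C, then CellTiter-Glo added for 30 min at room temperature before luminescence reading. Line: DT40 Tdp1-/- complemented with hTDP1; camptothecin omitted.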
* hit, by the source's call; i = inactive; ? = inconclusive; . = no result shown. Hits are enriched below; roughly 18% of the tested compounds scored in any of these assays. Unless noted, the call rests on the fitted dose curve; in most records, active means well fitted curve in the direction sought with a large enough effect; inconclusive means small, poorly fitted or top-dose-only effect, or another doubt; inactive means no such curve, though single readings can be large; an effect the other way counts as inactive or inconclusive. Unless noted, on the % scale 0 is the no-effect control and ±100 the full control effect.

SMILES | TDP1 cell CPT | RORgamma inh | LDHA block | Gal4-VP16 FLuc | IL1B secr inh | DT40 TDP1 no CPT
Cc1ccc(NC(=O)CCN=C2NS(=O)(=O)c3ccccc32)cc1Cl | . | . | 8 | . | . | .
C/C(=N\NC(N)=O)c1ccccc1Cl | 9% | 10% | -16 | -4% | -5 | -16%
O=C(Nc1cccc(CO)c1)c1cccc2cccnc12 | . | . | 2 | . | . | .
CC(SC1=NCCS1)C(=O)Nc1nnc(-c2ccc(F)cc2)s1 (stereo unspecified) | -9% | 7.9µM* | -5 | ? | -53* | -22%
COCC(C)NC(=S)NC(=O)c1cc(S(=O)(=O)N2CCOCC2)ccc1C (stereo unspecified) | 2% | -29% | -12 | -16% | 44 | -13%
CC1=C(C(=O)OCCNC(=O)c2ccccc2O)C(c2ccccc2[N+](=O)[O-])C(C(=O)OCC2CCCO2)=C(C)N1 (stereo unspecified) | 18µM* | ? | -3 | -12% | -58* | 18µM*
Cn1ccc2c(N3CCCCCC3)cc3c(c21)C1CCC3O1 (stereo unspecified) | 21µM* | . | 11 | . | 10 | ?
CC(=O)Nc1ccc(Nc2nc3ccc(C)cc3n3nnnc23)cc1 | 6.5µM* | . | 0 | . | . | 6.5µM*
CCOc1cc(OCC)cc(C(=O)Nc2cccc(-c3nc4ccccc4[nH]3)c2)c1 | 10µM* | . | -5 | . | . | 6.5µM*
Cc1ccc(NC(=O)Cc2c(C)nc3nc(-c4cccs4)nn3c2C)c(C)c1 | . | . | 2 | . | . | .
COc1ccnc(CSC(N)=Nc2ccccc2OC)c1 | ? | -101% | 3 | ? | -10 | 13µM*
CCN(Cc1ccco1)C(=O)c1cc2cc(Br)ccc2[nH]1 | . | . | 5 | . | . | .
O=C(N/N=C/C=C/c1ccccc1[N+](=O)[O-])c1cc(-c2cccnc2)nc2ccccc12 | ? | 7.1µM* | -4 | 5.6µM* | -14 | 21µM*
CC(C)(C)C(=O)Nc1ccc(C(=O)N/N=C/c2ccccc2OC(=O)c2ccc(Cl)cc2)cc1 | 5.2µM* | 5% | -4 | -4% | 3 | 4.6µM*
CCOC(=O)Nc1ccc2c(c1)N(C(=O)CCN(CC)CC)c1ccccc1CC2 | ? | -2% | -5 | -16% | ? | ?
COc1ccc2o/c(=N\O)c(C(=O)Nc3ccccc3OC)cc2c1 | 3.7µM* | 2.8µM* | -1 | ? | -14 | 5.8µM*
CCS(=O)(=O)c1nc(S(=O)(=O)c2ccc(Cl)cc2)c(NCCN2CCOCC2)s1 | -11% | -19% | -1 | ? | -1 | 2%
COc1ccccc1Nc1nc(-c2cccnc2)cs1 | ? | ? | -2 | -3% | -95* | ?
Cn1c(/C=C/c2ccc(Cl)cc2Cl)c([N+](=O)[O-])c(=O)n(C)c1=O | 8.2µM* | 11µM* | -4 | ? | -4 | 5.2µM*
CC(NC(=O)CSc1nc2c(cc1C#N)CCCC2)c1ccccc1 (stereo unspecified) | . | . | 0 | . | . | .
CCOc1cc2[nH]c(=O)n(CCCCC(=O)N3CCN(c4ccc(OC)cc4)CC3)c(=O)c2cc1OCC | 16µM* | . | -1 | . | . | 9.2µM*
Cc1ccc(NC(=O)/C(C#N)=C\c2ccccc2OC(F)F)c(C)c1 | . | . | 3 | . | . | .
O=C(O)CCCCCCCCCC(=O)c1cccs1 | -2% | 10µM* | -5 | 3.5µM* | 17 | -1%
CCc1ccc(C2CC(=O)c3c([nH]c(C(=O)OC4CCCCCC4)c3C)C2)cc1 (stereo unspecified) | -27% | . | -13 | . | . | -8%
CCOC(=O)C(=O)CC(=O)c1ccc(Cl)cc1Cl | . | . | 4 | . | . | .
SMILES | TDP1 cell CPT | RORgamma inh | LDHA block | Gal4-VP16 FLuc | IL1B secr inh | DT40 TDP1 no CPT
CCc1ccc(CNC(=O)c2c3c(nc4ccccc24)C(=O)N(C2CCCCC2)C3)cc1 | ? | . | -12 | . | . | 16µM*
COc1cc(NC(=O)c2cccnc2)ccc1NC(=O)c1ccccc1Cl | 5% | ? | -6 | 19% | -66* | ?
CCOC(=O)C1(CCCc2ccccc2)CCN(Cc2cnc(C)s2)CC1 | 21µM* | -2% | -13 | -2% | -88* | 10µM*
CCCSc1ccc([C@@H]2[C@@H]3C(=O)N(CC)C(=O)[C@@H]3[C@]3(C(=O)OC)CCCCN23)cc1 | 18µM* | . | 7 | . | 14 | 21µM*
Cc1ccc(NCCC(=O)c2cccs2)cc1Cl | 7.3µM* | -12% | -2 | -13% | 0 | 9.2µM*
CC(C)(C)S(=O)CCC(=O)O (stereo unspecified) | . | . | 6 | . | . | .
NC1=NCCCC1 | 3.8µM* | -5% | . | 3% | . | 2.7µM*
O=C(NC1CCCCC1)c1cccc2c1C(=O)c1ccc(-c3ccc(OC(F)(F)F)cc3)cc1S2(=O)=O | 9.2µM* | . | -9 | . | 11 | 9.2µM*
COc1cccc(-n2ccnc2SCC(=O)Nc2cccc(C)c2C)c1 | 21µM* | . | 7 | . | . | 16µM*
COC(=O)Nc1sc2c(c1C(N)=O)CCCCCC2 | 16µM* | 27% | -9 | 1% | -7 | 21µM*
CCn1c(=O)c2cc(C(=O)NCc3cccs3)sc2c2ccccc21 | 3% | 3% | 0 | 8% | -14 | ?
COc1cc(-c2noc(-c3ccc(N4CCN(C)CC4)c([N+](=O)[O-])c3)n2)cc(OC)c1OC | 3.3µM* | . | -2 | . | . | 3.3µM*
COC(=O)c1c(C)oc2ccc(N(C(=O)c3ccncc3)S(=O)(=O)c3ccc(C)cc3)cc12 | 3.7µM* | -39% | -5 | 7.1µM* | -7 | 2.1µM*
O=C(CSc1nncn1-c1cccc(Cl)c1)Nc1ccccc1C(=O)NCCc1ccccc1 | . | . | 9 | . | . | .
O=C1C2C3C=CC(CO)(O3)C2C(=O)N1c1ccc(-c2ccccc2)cc1 (stereo unspecified) | . | 6.3µM* | . | 10µM* | . | .
COC(=O)CCCC(=O)N1CCCC(C(=O)c2ccc(-c3ccccc3)cc2)C1 (stereo unspecified) | ? | 14% | 0 | 30% | 9 | ?
CC(=O)c1cc2c(cc1NC(=O)CSc1nnc(C3CC3)n1Cc1ccccc1)OCO2 | . | . | 10 | . | . | .
